Prx2 Sm inh = inhibitors of Schistosoma mansoni peroxiredoxin 2; Potency, µM; actives 0.07% (n = 65,000); S. mansoni Prx2 activity coupled to TGR/GSH (TGR is thioredoxin glutathione reductase), NADPH fluorescence loss, qHTS
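Enzyme mix: 100 uM NADPH, 25 nM TGR, 700 uM GSH, 50 nM Prx2 in 100 mM phosphate pH 7.4, 10 mM EDTA, 0.01% Tween-20. 15 min RT with compound; NADPH/GSH added, H2O2 starts reaction; NADPH fluorescence read 8 min.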
AmpC inh det = blocks E. coli AmpC beta-lactamase in presence of detergent; P00811; purified AmpC, nitrocefin hydrolysis with detergent; Potency, µM (titrated, usually from 28.7 µM), inactives show top-dose activity change, negative = inhibition; actives 0.09% (n = 71,000); AID 584; active = well fitted curve in the direction sought with a large enough effect; inconclusive = small, poorly fitted or top-dose-only effect; note: % is set by controls: 0 for no effect and ±100 for the full control effect
Target sequence (P00811 whole entry, looked up): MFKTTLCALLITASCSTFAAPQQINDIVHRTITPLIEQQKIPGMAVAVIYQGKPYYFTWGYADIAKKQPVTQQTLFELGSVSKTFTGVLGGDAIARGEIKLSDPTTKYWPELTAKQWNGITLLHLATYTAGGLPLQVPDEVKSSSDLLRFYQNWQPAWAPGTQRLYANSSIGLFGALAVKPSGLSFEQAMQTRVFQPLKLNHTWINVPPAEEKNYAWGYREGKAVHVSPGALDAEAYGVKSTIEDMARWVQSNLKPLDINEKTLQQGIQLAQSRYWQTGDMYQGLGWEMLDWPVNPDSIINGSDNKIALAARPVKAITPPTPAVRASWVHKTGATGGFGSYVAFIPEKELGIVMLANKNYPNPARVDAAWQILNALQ
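E. coli AmpC (5.3 nM) in 20 mM phosphate pH 7.0 with 0.01% Triton X-100, preincubated 15 min RT with compound; nitrocefin (2 uL of 800 uM stock) hydrolysis followed by 480 nm absorbance every 20 s over 4 min.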
LT uptake inh = blocks cellular internalization of anthrax lethal toxin | Cells, anthrax lethal toxin internalization, FRET ratio (460/530) | Potency, µM (titrated, usually from 40 µM), for the others: at the top dose activity change, negative = inhibition, usual class: inhibitors | actives 0.67% (n = 70,000) | AID 912; note: % is set by controls: 0 for no effect and ±100 for the full control effect; nearly all actives have a fitted effect of over 50% in size
AmpC nodet inh = blocks E. coli AmpC beta-lactamase in absence of detergent; AmpC nitrocefin hydrolysis, absorbance 480 nm, no detergent; P00811; Potency, µM (series often up to 28.7 µM), for inactives: at the top dose activity change, negative = inhibition; actives 1.8% (n = 71,000); note: % of control where 0% means no effect
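AmpC, 20 mM phosphate pH 7.0; 15 min cpd preinc, RT; start with nitrocefin (800 uM stock); A480 kinetic read, 20 s intervals, 4 min. No-enzyme wells = negative control.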
Active calls of the source: *; u = inconclusive; x = no result shown; [ ] = another dose, or the depositor's remark. Most compounds without a hit are left out; they make up all but 2.6% or so of the library. Unless noted, calls come from the whole dose curve. Potency is the fitted concentration of half-maximal effect.

SMILES | Prx2 Sm inh | AmpC inh det | LT uptake inh | AmpC nodet inh
CCS(=O)(=O)N1CCC[C@H]2CN3CCc4cc(OC)ccc4[C@@H]3C[C@@H]21 | >57 | 0% | 0% | 26%
CCN(CC)CCNC(=O)c1cn(CC)c2ccc(S(=O)(=O)N(C)C)cc2c1=O | >57 | 13% | -5% | 3.2µM*[single pt active]
CC[C@H](C)C(=O)O[C@@H]1CCC=C2C=C[C@H](C)[C@@H](CC[C@H]3C[C@@H](O)CC(=O)O3)[C@H]21 | >57 | -1% | 6% | 128%
Oc1ccc(CNc2ccccc2)c2cccnc12 | 15* | 20% | 5% | 13µM*[single pt active]
CCn1c(SCC(=O)Nc2oc(-c3ccccc3)c(-c3ccccc3)c2C#N)nnc1-c1ccco1 | >57 | -3% | u | u
CC(N)=O | >57 | -2% | x | 12%
Cn1c(Cn2c(=O)sc3ccccc32)nnc1SCC(=O)N1CCCCCC1 | >57 | 12% | u | 4µM*[single pt active]
COc1ccccc1NC(=O)CSc1nnc(Cn2c(=O)sc3ccccc32)n1C | >57 | 9% | -8% | 4µM*[single pt active]
CCc1ccc(C2CC(c3ccc(Cl)cc3)n3nc(N)nc3N2)cc1 (stereo not given) | >57 | 13% | 3% | 4µM*[single pt active]
C=CC(=O)OCCCCCCOC(=O)C=C | x | 10% | 27% | 11%
CCc1ccc(NC(=O)c2cc(CC(C)C)on2)cc1 | >57 | 12% | -29% | 4µM*[single pt active]
CC1(C)C(=O)C(c2ccccc2)=C2CN3C(=O)N(CCc4ccccc4)C(=O)C3(Cc3ccccc3)C=C21 (stereo not given) | >57 | 27% | u | 28%
O=C(Nc1ccc2c(c1)OCO2)C1COc2ccccc2O1 (stereo not given) | x | -2% | -13% | -10%
Cc1ccc(-c2nnc(SCC(=O)Nc3ccc4c(c3)OCCO4)n2N)cc1 | >57 | 10% | -3% | -6%
CCn1cc(C(=O)NCCCOC)c(=O)c2cc(S(=O)(=O)N(C)C)ccc21 | >57 | 13% | -1% | 3.2µM*[single pt active]
Cc1ccccc1CNc1nc(N)n(-c2ccccc2)n1 | >57 | 6% | -6% | 4µM*[single pt active]
CCCCn1nnc(NC(=O)COc2cc(C)ccc2C(C)C)n1 | >57 | -3% | 10µM* | 26%
CN1CCc2cc3c(cc2[C@@H]1[C@H]1OC(=O)c2c1ccc1c2OCO1)OCO3 | >57 | -3% | u | 40%
Cc1cc(NC(=O)CSc2nc3ccccc3c(=O)n2Cc2ccccc2)no1 | >57 | -2% | -9% | -20%
N[C@H](Cn1oc(=O)[nH]c1=O)C(=O)O | >57 | -5% | 4% | 6%
C[C@@H]1Cc2cc3c(cc2C(c2ccc(N)cc2)=NN1)OCO3 | >57 | -3% | u | -8%
COCCNC(=O)CSc1nc2cc(OC)c(OC)cc2c(=O)n1Cc1ccco1 | >57 | -1% | 6% | 40%
CCc1nccn1S(=O)(=O)c1ccc(C)c(C)c1 | >57 | 1% | -16% | -5%
N#Cc1c(NC(=O)CSc2ncnc3sccc23)oc(-c2ccco2)c1-c1ccco1 | >57 | 12% | u | 7.9µM*
CC1CCN(C(=O)CSc2nnc(Cn3c(=O)sc4ccccc43)n2C)CC1 | >57 | 16% | 2% | u
SMILES | Prx2 Sm inh | AmpC inh det | LT uptake inh | AmpC nodet inh
Cc1ccc(S(=O)(=O)C2(C(=O)Nc3ccc4c(c3)OCO4)CC2)cc1 | >57 | 22% | -7% | 4µM*[single pt active]
CCOC(=O)C1CCN(C(=O)CN(c2ccc(OC)cc2)S(=O)(=O)c2c(C)noc2C)CC1 | >57 | 5% | 2% | 102%
CC(=O)N1CC=CC1(C)C(=O)NCC1CC1 (stereo not given) | x | 10% | -2% | -10%
O=C(Cn1c(=O)oc2cc(S(=O)(=O)N3CCCC3)ccc21)NCc1ccccn1 | >57 | 12% | -4% | 4µM*[single pt active]
O=C(c1ccccc1)N1CCN(Cc2ccccc2Br)CC1 | >57 | -5% | 3% | 38%
CCOc1ccccc1NC1c2ccccc2C(=O)N1c1ccc(C)cn1 (stereo not given) | >57 | 13% | -26% | -3%
O=c1oc2ccccc2n1CCc1ccccc1 | >57 | -2% | -4% | -11%
CCOc1ccc2[nH]c(C)cc(=O)c2c1 | >57 | 14% | -11% | 4µM*[single pt active]
Cc1cc(C)cc(N(CC(=O)N2CCn3c2nc2ccccc23)S(=O)(=O)c2c(C)noc2C)c1 | >57 | 11% | u | 4µM*[single pt active]
